A selection: hits, their analogues and other compounds. The true share with any hit is near 6.2%.
SUMO Mot1 rescue: SUMOylation pathway inhibition by Mot1-301 growth rescue; S. cerevisiae Mot1-301 growth rescue, ATP luminescence, 38.5C; percent above DMSO median, 100 means doubled; growth rescue, % at 18.8 µM; actives 1% (n = 320,000); AID 2716;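 active means every valid replicate shows activation above 250% relative to neutral control wells; inactive means the rest, any valid replicate at or below 250%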;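 further: OY570 slx delta 5 strain wells were the positive control but not used for scaling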
GRIN3A LBD mod: modulates the human NR3A ligand-binding domain; NR3A LBD differential scanning fluorimetry, Tm shift; 0% = protein alone, 100% = glycine-bound protein; Tm shift relative to glycine control, % at 25 µM; actives 2.5% (n = 340,000); AID 1259313;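 active means melting temperature shift of at least 10% of the positive control shift, at one fixed dose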
Cardio protect: protects H9c2 cardiomyocytes from peroxide injury | protection from H2O2 cell death, % at 20 µM | H2O2 injury protection, ATPLite, 2 h | actives 0.63% (n = 360,000);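 active means compounds giving at least 50% protection of heart cells from peroxide-induced death in the single-dose screen, raw or plate-pattern-corrected value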;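 further: 0% = DMSO wells with peroxide and 100% = DMSO wells without peroxide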
NTR1 ag: agonists of human neurotensin receptor NTR1; P30989; NTR1-U2OS beta-arrestin-GFP spot imaging, agonist mode; activation, % at 20 µM; actives 0.17% (n = 330,000); AID 493036;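 active means activation at or above 40% of the spot to cytoplasm intensity ratio, with at least 20 cells analyzed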;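 further: 0% = DMSO without peptide and 100% = 100 nM NTR1 peptide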
Target sequence (P30989 whole entry, looked up): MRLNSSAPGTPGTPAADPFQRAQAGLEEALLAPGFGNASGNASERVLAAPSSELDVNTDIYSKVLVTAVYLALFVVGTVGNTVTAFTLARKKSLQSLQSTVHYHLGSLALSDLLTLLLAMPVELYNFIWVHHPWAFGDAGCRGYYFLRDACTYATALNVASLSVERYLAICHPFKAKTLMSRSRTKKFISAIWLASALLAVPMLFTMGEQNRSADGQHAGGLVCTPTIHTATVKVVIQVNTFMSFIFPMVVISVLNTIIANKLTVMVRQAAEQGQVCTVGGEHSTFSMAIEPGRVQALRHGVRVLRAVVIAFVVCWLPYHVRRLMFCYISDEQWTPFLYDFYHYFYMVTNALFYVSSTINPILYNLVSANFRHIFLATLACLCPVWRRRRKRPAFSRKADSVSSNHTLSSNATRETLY
AHR activator: activates the human aryl hydrocarbon receptor | P35869 | AHR-responsive luciferase reporter cells, luminescence | activation, % at 5 µM | actives 2.5% (n = 320,000); in the data active means activation above about 47%;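 further: 0% = vehicle wells and 100% = reference agonist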
AI-2 QS modul: modulates the Vibrio harveyi AI-2 quorum sensing system. activity change, % at 7.5 µM. Vibrio harveyi JMH597 AI-2 luminescence/OD600 ratio, 9 h; stronger effect = lower value; strain lacks LuxN and CqsS sensors; 0 = neutral-control median. actives 0.4% (n = 300,000); in the data active means activity change below about -75%, passing the limit was not always enough;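 further: luminescence divided by OD600 gain over 9 h not by final OD600 alone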
* hit, by the source's call; . = no result given.

SMILES | SUMO Mot1 rescue | GRIN3A LBD mod | Cardio protect | NTR1 ag | AHR activator | AI-2 QS modul
O=C(NCc1ccco1)c1cc(-c2ccccc2)on1 | -9 | 11* | -6 | 1 | 1 | 2
COC(=O)/C=C/C(=O)N1CCN(c2ccccc2)CC1 | -9 | -3 | 18 | . | 1 | 3
O=C(CN1C(=O)/C(=C/c2ccccc2)SC1=S)NNC(=O)c1ccccc1O | 5 | 10* | 16 | 1 | 3 | 27
CC(=O)N(c1cccc(Cl)c1)c1nc(C)cc(C)c1C#N | -6 | 2 | 1 | 1 | 9 | 7
Cc1cc(NC(=O)CSC2=NCCS2)no1 | 78 | 1 | 5 | 2 | -1 | 15
O=C(CNc1cccc(C(F)(F)F)c1)N/N=C/c1cccc(Br)c1 | 4 | 29* | -12 | 15 | 101* | 9
O=C(CN1C(=O)NC2(CCc3ccccc32)C1=O)NCC(=O)Nc1ccc(F)cc1 (stereo not drawn) | -14 | 1 | 2 | 0 | 5 | .
CN(C)CC#Cc1cccc(-c2nc(C(=O)O)cc3c2[C@@H](CCO)N(S(=O)C(C)(C)C)C3)c1 (stereo partly drawn) | . | . | 9 | . | . | .
CC(Oc1ccc2c(-c3ccccc3)cc(=O)oc2c1)C(=O)NCCCn1ccnc1 (stereo not drawn) | 0 | -2 | -3 | -1 | -1 | 38
O=C(Nc1ccc2c(c1)OCO2)c1ccc(Br)o1 | 18 | -9 | -5 | 0 | 129* | 23
c1ccc(CNc2cccnc2)cc1 | . | . | -3 | . | . | .
COc1ccc(-c2cc(C(=O)Nc3ccc(OC)c(OC)c3)[nH]n2)c(C)c1 | . | . | 2 | . | . | .
COc1cc(C2c3cc4c(cc3OC(C)(N3CCCC3)C2C)OCO4)cc(OC)c1OC (stereo not drawn) | . | 0 | 7 | . | . | .
CCOc1ccc(NC(=O)Nc2ccc3c(c2)nnn3C)cc1 | 8 | 16* | 12 | -1 | -3 | 14
Cc1cc2nc(-c3ccccc3O)[nH]c2cc1C | . | 27* | -15 | . | . | .
Cc1cc2ncn(/N=C/c3ccc([N+](=O)[O-])o3)c2cc1C | -15 | 10* | -3 | 1 | 35 | 13
COc1ccc(-c2ccc3c(c2)S(=O)(=O)c2cccc(C(=O)NC[C@@H]4CCCO4)c2C3=O)cc1OC | 2 | 1 | 63* | 1 | 4 | .
COc1ccc(C(=O)n2nc(-c3ccccc3)nc2SC)cc1 | . | 17* | 10 | . | . | 15
O=C(CSc1nnnn1-c1ccc(F)cc1)Nc1nc2ccccc2s1 | -11 | -7 | 1 | -2 | 19 | 6
Cc1[nH]c(C)c(S(=O)(=O)N2CCN(c3cccc(Cl)c3)CC2)c1C(=O)N1CCCC1 | -4 | -1 | -4 | 1 | 50* | 6
COc1ccccc1NC(=O)c1cccc2c(Br)cccc12 | 20 | 0 | -3 | 0 | 53* | 1
CC(/C=C/c1ccc(N(C)C)cc1)=N/N=C1/NC(=O)CC(C(=O)Nc2ccc(Cl)cc2)S1 (stereo not drawn) | 1 | 27* | 0 | 0 | 9 | 39
CC(C)c1c(O)ccc2c1CC[C@H]1C(C)(C)CCC[C@]21C | . | 22* | -35 | . | . | .
Cc1c(C(=O)O)oc2c1ccc1ccccc12 | -21 | 0 | 11 | -1 | 11 | 31
CC(NC(=O)Nc1ccc2c(c1)OCO2)C1CCCO1 (stereo not drawn) | 5 | 3 | -2 | 8 | 66* | 11
SMILES | SUMO Mot1 rescue | GRIN3A LBD mod | Cardio protect | NTR1 ag | AHR activator | AI-2 QS modul
CC(/C=N/n1c(-c2ccco2)n[nH]c1=S)=C\c1ccco1 | -14 | 2 | 14 | 0 | 2 | 18
CCC(C)N(C(=O)c1csnn1)C(C(=O)NCc1ccc(F)cc1)c1ccccc1F (stereo not drawn) | 30 | -2 | 4 | 0 | 2 | .
CCOC(=O)C1CCCN(C(=O)c2cc(C)oc2C)CC1 (stereo not drawn) | . | . | -3 | . | . | .
COc1ccc(NC(=O)C2CCCN(C(=O)Nc3ccc(OC)cc3)C2)cc1 (stereo not drawn) | 25 | 0 | 4 | 0 | 4 | 33
Cc1ccc2[nH]c3c(=O)n(N)c(C)nc3c2c1 | -12 | 0 | -6 | 3 | 48* | 26
COc1cc2c(cc1NC(=O)Nc1ccc(F)cc1)oc1ccccc12 | -20 | 186* | -8 | 4 | 66* | 34
CCOc1ccc(/C=N/NC(=O)c2cc3c(OC)cccc3[nH]2)cc1 | 10 | -2 | -7 | 0 | 33 | 4
N#Cc1cc(C(=O)c2cc(Cl)ccc2O)cn(-c2ccccc2)c1=O | 1 | -1 | -2 | -1 | 1 | 14
COc1ccccc1CCCNC(=O)C1CCC(=O)N(Cc2ccccc2F)C1 (stereo not drawn) | -8 | 0 | -6 | 0 | 19 | 20
COc1ccc(CC(NC(C)=O)C(=O)NC2CCN(C(=O)C3CCCCC3)CC2)cc1OC (stereo not drawn) | -4 | -2 | 3 | 0 | 0 | 8
CCOC(=O)N=Nc1c(O)n(CC(=O)OC)c2ccccc12 | -14 | 1 | 3 | 0 | -2 | 11
Cc1sc2ncnc(N[C@@H](Cc3c[nH]c4ccccc34)C(=O)O)c2c1C | -10 | -6 | 15 | -2 | 48* | 13
CCOC(=O)N1CCN(S(=O)(=O)N2CCCC(C(=O)NCc3cc(OC)ccc3OC)C2)CC1 (stereo not drawn) | . | . | 6 | . | . | .
CN(c1ccc(-c2csc(NC(=O)CCCc3nc4ccccc4c(=O)[nH]3)n2)cc1)S(C)(=O)=O | . | . | 49 | . | . | .
CCCNC(=O)c1cc(S(=O)(=O)N2CCc3ccccc32)cn1C | 9 | 2 | -31 | 1 | 2 | 4
FC(F)Sc1ccc(NC(=S)NCc2ccccc2)cc1 | 25 | 12* | -10 | 2 | 6 | -9
N#CCC(=O)Nc1ccc(C(=O)N2CCN(c3ccccn3)CC2)cc1 | -1 | 1 | 6 | 2 | -2 | 23
COc1cccc(-c2cnc3c(NC=O)cc(-c4cc(OC)c(OC)c(OC)c4)cn23)c1 | . | . | 71* | . | . | .
O=C(CC1SC(=Nc2ccccc2)N(CCCO)C1=O)Nc1ccc(Cl)cc1 (stereo not drawn) | 163 | -7 | 20 | 4 | 15 | 31
COCc1nnc(NC(=O)c2ccc(S(=O)(=O)N3CCCc4ccccc43)cc2)o1 | -4 | -5 | 12 | -2 | -2 | 37
CC(=O)c1ccc(N(C(=O)CNC(=O)c2ccco2)C(C(=O)NC2CCCC2)c2ccc(C)o2)cc1 (stereo not drawn) | 1 | 1 | 0 | -1 | -1 | 14
CCOc1ccccc1NC(=O)NCCc1c[nH]c2ccccc12 | 49 | 5 | -7 | 1 | 64* | 21
CSc1nsc2nc(=O)c(/C=C3\C(C)=Nc4ccc(C)cc43)c(N)n12 | 0 | 21* | 1 | 0 | 12 | 25
C[C@@H]1CN([C@@H](C)CO)C(=O)CCCn2nncc2CO[C@@H]1CN(C)C(=O)c1ccncc1 | . | . | -4 | . | . | .

Screening results from PubChem BioAssay.
